# Among all 1,300 compounds or so, about 270 (21%) were called active. How the calls were made is not given here. Only a sample is shown. Results with a measured potency or affinity are listed apart.
# Assay: SK-MEL-5 parental cell viability loss, dose response, orthogonal assay for MITF inhibitor project, CellTiter-Glo, cherry-picked, set 3 (AID 493240)
# Conditions: SK-MEL-5 viability, ATP luminescence (CellTiter-Glo), 24 h; series mostly up to 35 µM
row,Structure (SMILES),outcome
1,Cn1c(COc2ccccc2Br)nc2ccccc21,inactive
2,C[C@H]1CCC[C@]2(C)C[C@H]3OC(=O)C(CN4CCCCCC4)[C@H]3C=C12 (stereo partly drawn),inactive
3,COc1ccc(NC(=O)c2cc3ccccc3[nH]2)cc1,inactive
4,COc1cc2nc(SCC(=O)NCc3ccco3)n(Cc3ccc(Cl)cc3)c(=O)c2cc1OC,inactive
5,O=C(NCc1ccco1)c1ccc(COCC(F)(F)F)cc1,inactive
6,CCN(C(=O)c1ccco1)c1nc(-c2ccc(OC)cc2)cs1,inactive
7,CCOCCCNC(=O)/C(C#N)=C/c1ccc([N+](=O)[O-])o1,inactive
8,CC1CC(C)CN(C(=O)/C=C/c2ccc([N+](=O)[O-])s2)C1 (stereo not drawn),inactive
9,COc1ccc(C(=O)C(CN2CCOCC2)c2ccccc2)cc1 (stereo not drawn),inactive
10,COc1ccc(C(=O)C(CN2CCCC2)c2ccccc2)cc1 (stereo not drawn),inactive
11,COc1ccc(C(=O)CCNc2ccc(F)cc2)cc1,inactive
12,CCNC(=O)CC1C(=O)N(c2ccc(F)cc2)C(=O)N1CCc1ccc(OC)cc1 (stereo not drawn),inactive
13,CC(C)(C)c1ccc(-c2cc(N)n[nH]2)cc1,inactive
14,O=C(Nc1ccc(Cl)cc1)C1C2CCCCC21 (stereo not drawn),inactive
15,CCOC(=O)N1C(=O)[C@@](CC)(c2ccccc2)N1C(=O)OCC,inactive
16,O=S1(=O)CCC(NC(=S)SCc2ccccc2Br)C1 (stereo not drawn),inactive
17,O=C(CSCC(=O)Nc1ccccc1)N/N=C/c1c(O)ccc2ccccc12,inactive
18,CCOC(=O)c1cn2nc(Oc3ccccc3)ccc2n1,inactive
19,COc1ccc(/C=C2\SC(=S)N(CCCC(=O)NNC(=O)c3ccccc3O)C2=O)cc1,inactive
20,CN(C)CCNc1ccc2nnn3c4ccc(O)cc4c(=O)c1c23,inactive
21,O=C(Nc1ccccc1Cl)Nc1cccc2cccnc12,inactive
22,COc1ccc2oc(=N)c(C(=O)Nc3ccccc3Cl)cc2c1,inactive
23,Cc1cc(C(=O)Nc2cccc(C(=O)O)c2)oc1C,inactive
24,CCSc1nc2c(cnn2-c2ccccc2)c(=O)n1N,inactive

row,Structure (SMILES),outcome
1,O=C(O)c1cccc(N/N=C/c2ccc(OC(F)(F)F)cc2)c1,inactive
2,COc1cc(C2C(C#N)=C(N)Oc3cc4c(cc32)OCO4)cc(OC)c1OC (stereo not drawn),inactive
3,O=C(C[n+]1cc(-c2ccc(F)cc2)n2c1CCC2)c1cccs1,inactive
4,Clc1ccc(-c2c[n+](Cc3cccc(Cl)c3)c3n2CCC3)cc1,inactive
5,Nc1ccc(-c2nc3c(Cl)cc(N)cc3[nH]2)cc1,inactive
6,C=CCSC(=S)NC1CCS(=O)(=O)C1 (stereo not drawn),inactive
7,C/C(=N\NC(=O)C(C)Oc1ccc([N+](=O)[O-])cc1)c1ccccn1 (stereo not drawn),inactive
8,O=C(/C=C/c1ccc([N+](=O)[O-])s1)N1CCCC1,inactive
9,COc1ccc(C(=O)Nc2ccc3ccccc3c2)cc1OC,inactive
10,COc1ccc(NC(=O)c2cc(F)cc(F)c2)cc1Cl,inactive
11,COc1ccc(NC(=O)c2scc(S(=O)(=O)C(C)C)c2N)cc1,inactive
12,O=C(/C=C/c1ccccc1)Nc1cccc(C(=O)O)c1,inactive
13,O=C(Nc1ccccc1F)c1ccc2c(c1)OCO2,inactive
14,Cc1cccc(OCC(=O)Nc2cccc(O)c2)c1,inactive
15,CC1(C)Cc2c(sc(NC(=O)Nc3ccccc3)c2C(N)=O)CO1,inactive
16,COc1cccc(/C=N/Nc2nc3ccccc3[nH]2)c1OC,inactive
17,O=C(Nc1ccc(-c2cn3c(n2)SCC3)cc1)c1ccco1,inactive
18,NNC(=O)c1cc2ccccc2cc1O,inactive
19,CN(CC(=O)N1CCCCCC1)S(=O)(=O)c1ccccc1,inactive
20,COC(=O)C1=C(CN2CCCc3ccccc32)NC(=O)NC1c1ccc(F)cc1 (stereo not drawn),inactive
21,O=Cc1ccc(N2Cc3ccccc3C2)cc1,inactive
22,Cc1ccc(C(=O)c2coc3ccc(O)c(Cl)c23)cc1,inactive
23,COCc1cc(C)nc2sc(C(=O)Nc3cccc(OC)c3)c(N)c12,inactive
24,COc1ccc(CNC(=O)CN2C(=O)C3C4C=CC(C4)C3C2=O)cc1 (stereo not drawn),inactive

row,Structure (SMILES),outcome
1,CN(C)CC1CC/C(=C\c2ccc(O)cc2)C1=O (stereo not drawn),inactive
2,Cc1cc(NC(=O)c2ccc(Cl)cc2Cl)no1,inactive
3,N/C(=N\OC(=O)c1ccncc1)c1cccc([N+](=O)[O-])c1,inactive
4,O=[N+]([O-])/C=C\c1ccc(N2CCOCC2)cc1,inactive
5,COc1cccc2sc(N3CCN(C(=O)c4ccc([N+](=O)[O-])o4)CC3)nc12,inactive
6,Oc1c(Cl)cc(Cl)cc1/C=N/Nc1ncc(Br)cn1,inactive
7,O=C(Cc1cccs1)NCc1ccc(Cl)cc1Cl,inactive
8,c1ccc(OCc2nc3ccccc3[nH]2)cc1,inactive
9,CC(=O)c1c(C)[nH]c(C(=O)Nc2ccc(C)c(C)c2)c1C,inactive
10,BrC(=C\c1ccccc1)/C=N/n1cnnc1,inactive
11,Cc1cc2ncn(/N=C/c3ccc([N+](=O)[O-])o3)c2cc1C,inactive
12,CN(C(=O)/C=C/c1ccc([N+](=O)[O-])s1)c1ccccc1,inactive
13,Nc1nc2ccccc2n1/N=C/c1ccc(-c2ccccc2)o1,inactive
14,O=[N+]([O-])c1ccc(/C=N/n2c(CO)nc3ccccc32)s1,inactive
15,Cc1ccc(C)c(-n2c3nc(=O)[nH]c(=O)c-3cc3cc([N+](=O)[O-])ccc32)c1,inactive
16,O=C(Nc1ccc(F)c(Cl)c1)c1ccc2c(c1)OCO2,inactive
17,COc1ccccc1N1CCN(/N=C\c2ccccc2)CC1,inactive
18,CC(C)(C)N=Cc1cc(-c2ccccc2)sc1O,inactive
19,N#Cc1ccc(-c2cccnc2)nc1SCC(=O)c1ccccc1,inactive
20,COc1ccc(C(=O)Nc2nc3ccc(OC)cc3s2)cc1,inactive
21,CC(=C/c1ccco1)/C=N/N1CCN(c2ccccc2)CC1,inactive
22,CCCN(CC(=O)Nc1ccccc1C)C(=O)CCl,inactive
23,Cc1nc(-c2ccccn2)sc1C(=O)Nc1ccc(F)cc1F,inactive
24,CC(=O)Nc1cccc2c1Cc1ccccc1-2,inactive

row,Structure (SMILES),outcome
1,COc1ccc(N/C=C\C(=O)c2ccc3ccccc3c2)cc1,inactive
2,Cc1c(NC(=O)c2ccc([N+](=O)[O-])o2)cccc1-c1nc2ncccc2o1,inactive
3,CCN(CC)S(=O)(=O)c1cccc(C(=O)N/N=C(\C)c2ccc(O)cc2O)c1,inactive
4,CCCCCCN1C=CC(=C2C(=O)c3ccccc3C2=O)C=C1,inactive
5,CC(C)CC(=O)NC(c1cccs1)c1ccc2cccnc2c1O (stereo not drawn),inactive
6,COCCN(C(=O)CCl)C(C(=O)NC1CCCCC1)c1ccccc1C (stereo not drawn),inactive
7,O=C(/C=C/c1ccccc1Cl)NC1CCCCC1,inactive
8,COc1ccc(/C=C/C(=O)NC(=S)N2CCN(c3ccccc3OC)CC2)cc1,inactive
9,COCCn1c(C)cc(C(=O)CSc2nnc(C)s2)c1C,inactive
10,c1ccc(CSc2nnc(-c3ccco3)n2Cc2ccco2)cc1,inactive
11,N#Cc1c(NC(=O)CSc2ncn[nH]2)sc2c1CCCC2,inactive
12,COc1ccc(-c2cc(-c3ccc(OC)c(OC)c3)n[nH]2)c(O)c1,inactive
13,CCCC1=Nc2cc(C(=O)NCCN3CCCC3)ccc2Sc2ccccc21,inactive
14,N#CC(C#N)=C1C=CC=CN1/C(=C\c1ccco1)C(=O)c1ccc(Cl)cc1,inactive
15,O=C(Nc1ccc2c(c1)OCCO2)c1coc2ccccc2c1=O,inactive
16,O=C(NCc1ccccc1)NC1(C(=O)Nc2ccc3c(c2)OCCO3)CCCCC1,inactive
17,COc1ccc(N(CC(=O)NCC2CCCO2)S(=O)(=O)c2ccccc2)cc1OC (stereo not drawn),inactive
18,COc1ccc(/C=N/NC(=O)Cc2cccs2)cc1,inactive
19,CCOC(=O)/C=c1\s/c(=C\c2ccc3cc(OC)ccc3c2)c(=O)n1CC(=O)NCC1CCCO1 (stereo not drawn),inactive
20,CC(C)(C)C(=O)Cn1ncc(Br)c(Br)c1=O,inactive
21,Cc1ccc2c(C(=O)CCl)c(C)[nH]c2c1,inactive
22,Cn1cc(C(=O)CCl)c2ccccc21,inactive
23,COc1ccccc1N1C(=O)N(C(C)=O)C2C1Nc1ccccc1N2C (stereo not drawn),inactive
24,Cc1cccc(OCc2nc3ccccc3n2C)c1,inactive

row,Structure (SMILES),outcome
1,Cc1nc(NC(=O)C2CC2)sc1C(=O)Nc1ccccc1Cl,inactive
2,CCOc1ccc(N=C(C)C2=C(O)c3ccccc3C2=O)cc1,inactive
3,O=C(CC(=O)c1ccccc1)Nc1ccccc1,inactive
4,CCCCOC(=O)Nc1ccc2c(C)cc(=O)oc2c1,inactive
5,COc1cc(CN2CCC(Cc3ccccc3)CC2)cc(OC)c1OC,inactive
6,COc1ccc(S(=O)NC2CCCCC2)c(OC)c1C (stereo not drawn),inactive
7,CCOC(=O)C1(Cc2cccc(OC)c2)CCCN(C(=O)CSC)C1 (stereo not drawn),inactive
8,CC(C)(C)c1ccc(C(=O)N2CCCCCC2=O)cc1,inactive
9,C=CC[n+]1c(-c2ccc(C)cc2)csc1Nc1ccc(NC(C)=O)cc1,inactive
10,CC(C)(C)c1ccc(OCCCNCc2ccccc2)cc1,inactive
11,O=C1c2ccccc2C(=O)N1CCOc1ccccc1,inactive
12,CCOC(=O)c1cc(-c2ccc(OC)cc2)n[nH]1,inactive
13,COc1ccc(C(=O)Nc2ccc(C)cn2)c(OC)c1,inactive
14,O=C(N/N=C/c1ccccn1)c1cc([N+](=O)[O-])cc([N+](=O)[O-])c1,inactive
15,COc1ccc(C(C(=O)NC2CCCCC2)N(C(=O)CCl)c2ccc(OC)cc2)cc1 (stereo not drawn),inactive
16,COc1ccc(N(C(=O)CCl)C(C(=O)NC2CCCCC2)c2cccnc2)cc1 (stereo not drawn),inactive
17,O=C1c2ccccc2S(=O)(=O)N1Cc1nc2ccccc2s1,inactive
18,CCn1c(C)cc(C(=O)CN2C(=O)c3ccccc3S2(=O)=O)c1C,inactive
19,CCCC(=O)NC(c1ccc(OC)c(OC)c1)c1cc(Cl)c2cccnc2c1O (stereo not drawn),inactive
20,Cn1cc([N+](=O)[O-])c(C(=O)Nc2nc(-c3ccc(Cl)cc3)cs2)n1,inactive
21,O=C(Nc1nc(-c2ccccn2)cs1)c1ccc(F)c(S(=O)(=O)N2CCOCC2)c1,inactive
22,CC1CCCCC1NC(=O)/C(C#N)=C/C=C/c1ccccc1[N+](=O)[O-] (stereo not drawn),inactive
